Compounds without any hit were thinned out: in the full panel of roughly 83,000, 20% have a hit.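 A percent growth of 40 corresponds to 60% growth inhibition; 0 means no net growth; -100 means all cells died. Active threshold: below 10.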 A number with no mark means an inactive call. Active and inactive are the calls of the source.
How the values were obtained:
Experiment in all cases: NCI-60 one-dose screen, 48 h (100 = growth as untreated, 0 = no growth, -100 = all killed)
Conditions in all cases: 10 µM unless noted
[1] = test system: T-47D breast
[2] = test system: BT-549 breast
[3] = test system: MDA-MB-435 melanoma
[4] = test system: SW-620 colon
[5] = test system: MCF7 breast
[6] = test system: HCT-116 colon
[7] = test system: HCC-2998 colon
[8] = test system: KM12 colon

Row | SMILES | growth [1] | growth [2] | growth [3] | growth [4] | growth [5] | growth [6] | growth [7] | growth [8]
1 | COc1cc(-c2cc(/C=C3\CCCCC3=O)[nH]n2)cc(OC)c1OC | 90.1% | 99.7% | 102% | 101% | 92.5% | 89% | 106% | 94.4%
2 | C=CCn1c(C)nc2ccc(Nc3nc(Nc4ccc(F)cc4)nc4ccccc34)cc21 | 35% | 59.2% | 57.1% | 46.1% | 26.1% | 26.9% | 80.6% | 36.6%
3 | NC(C(=O)O)C(O)c1ccc(OCc2ccccc2)c(OCc2ccccc2)c1 (centres undefined) | 88.1% | 95% | 102% | 97% | 87.3% | 101% | 115% | 100%
4 | Cc1cc(C)c2c(=O)[nH]c(SCC(=O)Nc3cccc(S(=O)(=O)N(C)C)c3)nc2n1 | 92.4% | 103% | 105% | 105% | 97.4% | 97.1% | 106% | 112%
5 | CC(C)C[C@H](NC(=O)[C@H](Cc1ccccc1)n1ccc(N2CCCCC2)cc1=O)B(O)O | -20.4% (active) | 31.3% | -66% (active) | 6.5% (active) | 31.3% | 2.64% (active) | -36.9% (active) | 1.6% (active)
6 | Nc1c(C(=O)c2ccc(F)cc2)sc2nc3c(cc12)CCCC3 | 79.9% | 90.7% | 22.5% | 81% | 80.4% | 72.2% | 76.7% | 66.2%
7 | C=CCN=C1NC(=O)/C(=C/c2cc(C(C)(C)C)c(O)c(C(C)(C)C)c2)S1 | 47.1% | 55.6% | -2.99% (active) | 63.5% | 43.8% | 46.4% | 89.8% | 61.4%
8 | Cc1cccc2cc(/C=C/C(=O)/C=C/c3ccc(Cl)cc3)c(=O)[nH]c12 | 41.6% | 7.28% (active) | -32.7% (active) | 8.48% (active) | 9.87% (active) | -52.7% (active) | -4.78% (active) | 8.42% (active)
9 | O=c1c2cccc3c(Nc4ccc(F)cc4)ccc(c32)c2nc3ccccc3n12 | 23.4% | 87.5% | 99.6% | 88% | 10.1% | 93.9% | 76.1% | 74.4%
10 | O=c1oc2cc(OS(=O)(=O)c3ccc(F)cc3)ccc2c2c1CCCCC2 | 30.3% | 73.6% | 78.5% | 46.3% | 59.9% | 54.4% | 69.8% | 55.1%
11 | COc1ccc2c(c1)C=CC(C#N)N2C(=O)c1ccccc1 (centres undefined) | 69.8% | 0.256% (active) | -52.4% (active) | 21.6% | 15% | 8.13% (active) | 18.6% | 13.4%
12 | O=[N+]([O-])c1c(S(=O)(=O)O)cc2cc(S(=O)(=O)O)ccc2c1[N+](=O)[O-] | 109% | 104% | 105% | 105% | 97.7% | 98.2% | 99.2% | 91.5%
13 | CCOc1ccc(/C=C/C=N/NC(N)=S)cc1 | 38.2% | 57.4% | 88.9% | 87.2% | 43.5% | 70.1% | 70.1% | 84%
14 | CC1CCc2c(sc(NC(=O)CSc3nnc4ccccn34)c2C(N)=O)C1 (centres undefined) | 105% | 142% | 99% | 109% | 96% | 104% | 105% | 108%
15 | COc1ccc(/C=C/C(=O)OCC(=O)NNC(=O)c2ccccc2)cc1OC | 101% | 98.6% | 104% | 98.4% | 85.6% | 103% | 127% | 115%
16 | Cc1ccc(C(=O)c2sc3nc4c(cc3c2N)CCCC4)c(C)c1 | 35.4% | 55.8% | -44.5% (active) | 30.3% | 21% | 25.3% | 39.6% | 33.9%
17 | O=C1CCC/C=C\C[C@H]2C=CC(=O)/C2=C/C[C@H](C/C=C\CC(F)(F)F)O1 | 6.6% (active) | -18% (active) | -22.8% (active) | -15.7% (active) | 6.19% (active) | -51.4% (active) | -83.7% (active) | -71.3% (active)
18 | O=[N+]([O-])c1ccc(S(=O)(=O)N2CCN(c3ccnc4cc(Cl)ccc34)CC2)c([N+](=O)[O-])c1 | 60.3% | 97.6% | 98.1% | 40.5% | 52.7% | 77.5% | 106% | 103%
19 | COc1ccc(/C=C/C(=O)c2cc(OC)c(OC)c(OC)c2)cc1OCc1cn(Cc2ccc(F)cc2)nn1 | 50.4% | 25.7% | 5.55% (active) | 15.4% | 13% | 15% | 101% | 6.55% (active)
20 | O=C(Nc1cccc(C(F)(F)F)c1)Nc1ccc(OCc2nnc(-c3ccccc3)o2)c(F)c1 | 21.1% | 29.6% | 49.4% | 28.7% | 24.8% | 14.6% | 64.3% | 12.2%
21 | CCOC(=O)c1cc(/C(=N\O)c2cc(OC)c(OC)c(OC)c2)n2c(C)cccc12 | 27.7% | 19.4% | -10.2% (active) | 23.3% | 17.1% | 27.2% | 70.8% | 27.9%
22 | CC(=O)Nc1nc(C(=O)N2N=C(C)/C(=C/c3ccc(Cl)cc3)C2=O)cs1 | 95.6% | 97.4% | 112% | 109% | 94.4% | 99.9% | 104% | 101%
23 | CCO/C=N/NC(=O)c1ccncc1 | 106% | 114% | 110% | 104% | 101% | 105% | 113% | 106%
24 | C[C@]12CC[C@@H]3c4cc(O)c(O)cc4CC[C@H]3[C@@H]1CC[C@@H]2O | 30.4% | 37.7% | -45% (active) | 30.7% | 17.8% | 37.9% | 91.4% | 74.5%
25 | O=C(CCCn1c2c(sc3ccccc32)c(=O)n2nnc(-c3ccccc3)c12)NCCc1cnc[nH]1 | -25.4% (active) | 72.2% | -95.1% (active) | -84.5% (active) | -100% (active) | -100% (active) | 25.7% | -63% (active)
26 | CC(=O)Nc1nc(C(=O)N2N=C(C)/C(=C/c3cccs3)C2=O)cs1 | 100% | 97% | 103% | 110% | 90.8% | 100% | 108% | 110%
27 | CCn1c(=O)c2c(=O)c3c4c(oc3oc2c2ccccc21)C(=O)c1ccccc1C4=O | -9.96% (active) | 85.1% | 95.9% | 73.5% | 61.9% | 34.6% | 101% | 86.6%
28 | CCn1cc(C(=O)O)c(=O)c2cc(F)c(N3CCN(S(=O)(=O)c4ccc(OC)c(OC)c4)CC3)cc21 | 87.2% | 105% | 98.9% | 113% | 100% | 105% | 104% | 96.2%

From PubChem BioAssay (NCI)
